Assay [1] can be described thus: ATG_NFI_CIS: Attagene CIS-FACTORIAL HepG2 Assay for human Nuclear Factor I (NFI) (AID 2282989). As to conditions: HepG2 cis-regulatory reporter, NFI response element transcription; actives raise or lower the signal. In short, it runs like this: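 HepG2 cells transiently transfected with cis-element-driven multiplexed reporter transcription units, dosed for 24 h. Reporter mRNA quantified by RT-PCR, fluorescent labelling, HpaI digestion and capillary electrophoresis; bidirectional fit versus DMSO baseline.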

The target of assay [2] is Myc proto-oncogene protein (Homo sapiens) (UniProt P01106). Put plainly: ATG_Myc_CIS: Attagene CIS-FACTORIAL HepG2 Assay for human Myelocytomatosis (Myc) Proto-Oncogene Transcription Factor (AID 2282990). The settings on record: HepG2, Attagene cis-reporter transcription factor activity; actives raise or lower the signal. The essentials:
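Read-out: fluorescent reporter mRNA fragments resolved by capillary electrophoresis after RT-PCR. Human HepG2 liver cells carried transfected cis-element reporter units and were dosed for 24 h. Gain or loss of signal fitted relative to DMSO baseline.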

The nature of assay [3]: ATG_NF_kB_CIS: Attagene CIS-FACTORIAL HepG2 Assay for human Nuclear Factor Kappa B (NF-kB) (AID 2282991). As to conditions: HepG2 Attagene cis-factorial NF-kB reporter mRNA; actives raise or lower the signal. The essentials:
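DMSO served as negative control and baseline for bidirectional curve fitting. Transiently transfected HepG2 cells were dosed for 24 h, then reporter transcripts were measured by RT-PCR with capillary electrophoresis detection.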

Assay [4] can be described thus: ATG_Oct_MLP_CIS: Attagene CIS-FACTORIAL HepG2 Assay for human Octamer-Binding Transcription Factor (Oct) (AID 2282993). As to conditions: HepG2 Attagene cis-factorial Oct reporter, mRNA; actives raise or lower the signal. The essentials: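 HepG2 cells transiently transfected with cis-promoter-driven multiplexed reporter transcription units, dosed for 24 h. Reporter mRNA quantified by RT-PCR, fluorescent labelling, HpaI digestion and capillary electrophoresis; bidirectional fits versus DMSO baseline.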

Assay [5] deals with Cellular tumor antigen p53 (Homo sapiens) (UniProt P04637). Put plainly: ATG_p53_CIS: Attagene CIS-FACTORIAL HepG2 Assay for human p53 Transcription Factor (AID 2282994). The settings on record: HepG2 p53 cis-element reporter, Attagene mRNA; actives raise or lower the signal. In short, it runs like this: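 Endogenous p53 activity read in transiently transfected HepG2 from a cis-element-driven reporter transcript after 24 h exposure. RNA reverse-transcribed, PCR-amplified, fluorescently labelled and sized by capillary electrophoresis; gain or loss fitted against DMSO baseline.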
Chain of Cellular tumor antigen p53 (Homo sapiens) (P04637 whole entry, looked up): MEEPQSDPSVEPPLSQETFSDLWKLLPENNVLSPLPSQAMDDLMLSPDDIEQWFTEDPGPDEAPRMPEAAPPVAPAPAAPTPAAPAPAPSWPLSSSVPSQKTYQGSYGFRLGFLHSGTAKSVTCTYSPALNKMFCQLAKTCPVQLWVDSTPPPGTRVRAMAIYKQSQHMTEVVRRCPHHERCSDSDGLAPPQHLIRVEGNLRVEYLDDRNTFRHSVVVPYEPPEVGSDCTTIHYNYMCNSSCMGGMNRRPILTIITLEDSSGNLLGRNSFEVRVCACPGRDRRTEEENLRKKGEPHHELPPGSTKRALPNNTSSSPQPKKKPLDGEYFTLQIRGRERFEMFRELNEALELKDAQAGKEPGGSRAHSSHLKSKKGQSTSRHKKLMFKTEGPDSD

Assay [6] is described as follows: BSK_3C_TissueFactor: BioMAP Diversity Plus: 3C Assay for Tissue Factor Biomarker Activity (AID 2282997). The settings on record: BioMAP 3C HUVEC, tissue factor biomarker readout; actives raise or lower the signal. The essentials: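 Tissue Factor measured by ELISA, 24 h after treatment of primary HUVEC in the BioMAP 3C setting.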
The nature of assay [7]: BSK_3C_uPAR: BioMAP Diversity Plus: 3C Assay for Urokinase-type plasminogen activator receptor (uPAR) Biomarker Activity (AID 2282998). As to conditions: BioMAP 3C HUVEC, uPAR biomarker ELISA; actives raise or lower the signal. In short, it runs like this: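 Human umbilical vein endothelial primary cells were exposed to test chemical for 24 h. Cell-surface uPAR was then quantified by ELISA, and responses were fitted bidirectionally against DMSO as negative control and baseline.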
(In general: ELISA stands for enzyme-linked immunosorbent assay.)

Assay [8] can be described thus: BSK_3C_VCAM1: BioMAP Diversity Plus: 3C Assay for Vascular cell adhesion molecule 1 (VCAM1) Biomarker Activity (AID 2282999). The settings on record: BioMAP 3C HUVEC, VCAM1 ELISA, cytokine-stimulated; actives raise or lower the signal. The essentials: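 HUVEC primary cells, 24 h compound exposure; VCAM-1 by ELISA; gain/loss of signal fitted bidirectionally vs DMSO baseline.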

The nature of assay [9]: BSK_4H_Eotaxin3: BioMAP Diversity Plus: 4H Assay for Eotaxin 3 Biomarker Activity (AID 2283000).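 Also: CCL26 protein level quantified by ELISA in parallel with SRB cytotoxicity check.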 As to conditions: primary human endothelial cells (HUVEC); actives raise or lower the signal. The essentials: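 Eotaxin-3 (CCL26) levels were measured by ELISA in HUVEC primary cultures 24 h post-dosing. Gain or loss of signal was fitted in both directions, with DMSO serving as baseline and negative control.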

Assay [10] has as its target human Peroxisome Proliferator-activated Receptor alpha (PPARa), PPARA (gene 5465) (UniProt Q07869). Briefly: ATG_PPARa_TRANS: Attagene TRANS-FACTORIAL HepG2 Assay for human Peroxisome Proliferator-activated Receptor alpha (PPARa) (AID 2283001; active = hit-call score of the fitted dose curve at least 0.9, where 1 is the maximum). The essentials:
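HepG2, transient MRTU transfection, 24 h treatment. RT-PCR → FAM labelling → capillary electrophoresis. Fit vs DMSO, positive direction.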

The target of assay [11] is human Peroxisome Proliferator-activated Receptor delta (PPARd), PPARD (gene 5467) (UniProt Q03181). Put plainly: ATG_PPARd_TRANS: Attagene TRANS-FACTORIAL HepG2 Assay for human Peroxisome Proliferator-activated Receptor delta (PPARd) (AID 2283002; active = hit-call score of the fitted dose curve at least 0.9, where 1 is the maximum). In short, it runs like this:
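Read-out: reporter mRNA induction, quantified by fluorescent RT-PCR products resolved by capillary electrophoresis. Human HepG2 liver cells carried transiently transfected Gal4-UAS reporter constructs with chimeric NR-Gal4 fusions. Cells were dosed for 24 h; DMSO served as baseline.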

Read-out in assay [12]: Intercellular Adhesion Molecule 1 (ICAM1), ICAM1 (gene 3383)
Briefly: BSK_3C_ICAM1: BioMAP Diversity Plus: 3C Assay for Intercellular Adhesion Molecule 1 (ICAM1) Biomarker Activity (AID 2283003). The settings on record: primary human endothelial cells (HUVEC); actives raise or lower the signal. The essentials: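 ELISA readout of ICAM1 in human umbilical vein endothelial cells in the 3C system, taken 24 h post-dose. Gain or loss of signal versus DMSO was fitted in both directions, with SRB total-protein staining run in parallel.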

The target in assay [13] is Retinoic acid receptor alpha (Homo sapiens) (UniProt P10276). Put plainly: ATG_RARa_TRANS: Attagene TRANS-FACTORIAL HepG2 Assay for human Retinoic Acid Receptor alpha (RARa) (AID 2283005; active = hit-call score of the fitted dose curve at least 0.9, where 1 is the maximum). In short, it runs like this: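 HepG2 transiently transfected with multiplex GAL4-UAS reporter units including a human RARa–GAL4 chimera; 24 h compound exposure. Reporter mRNA quantified by RT-PCR, 6-FAM labeling and capillary electrophoresis; gain of signal versus DMSO.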
Chain of Retinoic acid receptor alpha (Homo sapiens) (P10276 whole entry, looked up, the tested form may be a part): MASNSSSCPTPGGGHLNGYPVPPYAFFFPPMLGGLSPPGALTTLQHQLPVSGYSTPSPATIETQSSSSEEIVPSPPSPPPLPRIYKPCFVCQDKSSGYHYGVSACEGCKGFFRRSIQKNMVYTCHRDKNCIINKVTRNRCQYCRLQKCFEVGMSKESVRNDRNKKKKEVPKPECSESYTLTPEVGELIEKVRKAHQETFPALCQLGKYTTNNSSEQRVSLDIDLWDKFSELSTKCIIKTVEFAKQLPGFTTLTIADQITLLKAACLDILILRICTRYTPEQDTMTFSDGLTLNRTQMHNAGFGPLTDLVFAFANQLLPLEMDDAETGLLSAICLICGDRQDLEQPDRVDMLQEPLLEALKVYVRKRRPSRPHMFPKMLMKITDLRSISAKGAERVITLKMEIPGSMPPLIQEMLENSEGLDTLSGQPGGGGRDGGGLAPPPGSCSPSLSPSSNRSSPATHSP

Assay [14] can be described thus: BSK_3C_Proliferation: Cell Proliferation Assessment in the BioMAP Diversity Plus: 3C Assay (AID 2283006). The settings on record: primary human endothelial cells (HUVEC). The essentials: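 Proliferation as total protein: sulforhodamine B (0.1%) stain of TCA-fixed subconfluent human umbilical vein endothelial cells, absorbance 560 nm, 48 h after dosing. Activity fitted in both directions against DMSO baseline.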

The target in assay [15] is Peroxisome proliferator-activated receptor gamma (Homo sapiens) (UniProt P37231). Put plainly: ATG_PPARg_TRANS: Attagene TRANS-FACTORIAL HepG2 Assay for human Peroxisome Proliferator-activated Receptor-gamma (PPARg) (AID 2283007; active = hit-call score of the fitted dose curve at least 0.9, where 1 is the maximum). In short, it runs like this: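 Chimeric NR-Gal4 transactivation is measured in transiently transfected HepG2 cells by reporter mRNA induction at 24 h. Detection uses RT-PCR with fluorescent labelling and capillary electrophoresis; DMSO defines baseline.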
Chain of Peroxisome proliferator-activated receptor gamma (Homo sapiens) (P37231 whole entry, looked up, the tested form may be a part): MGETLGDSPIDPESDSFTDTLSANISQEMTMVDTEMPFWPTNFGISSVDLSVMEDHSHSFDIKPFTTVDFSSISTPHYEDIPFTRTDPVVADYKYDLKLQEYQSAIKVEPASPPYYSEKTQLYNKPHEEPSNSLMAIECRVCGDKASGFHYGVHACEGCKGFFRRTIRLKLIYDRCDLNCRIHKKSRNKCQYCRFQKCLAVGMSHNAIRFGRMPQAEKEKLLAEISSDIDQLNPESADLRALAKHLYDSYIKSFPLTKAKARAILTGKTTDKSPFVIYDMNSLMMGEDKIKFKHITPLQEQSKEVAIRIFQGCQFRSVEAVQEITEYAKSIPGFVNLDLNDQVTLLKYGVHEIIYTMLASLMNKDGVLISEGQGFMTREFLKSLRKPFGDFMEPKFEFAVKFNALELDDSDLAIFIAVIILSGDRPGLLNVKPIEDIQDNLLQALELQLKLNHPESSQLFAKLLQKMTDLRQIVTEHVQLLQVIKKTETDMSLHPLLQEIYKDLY

The target of assay [16] is Nuclear receptor subfamily 1 group I member 2 (Homo sapiens) (UniProt O75469). Put plainly: ATG_PXR_TRANS: Attagene TRANS-FACTORIAL HepG2 Assay for human Pregnane X Receptor (PXR) (AID 2283008; active = hit-call score of the fitted dose curve at least 0.9, where 1 is the maximum). In short, it runs like this:
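Transactivation by exogenous PXR–GAL4 fusion measured as reporter transcript induction after 24 h compound treatment of transfected human HepG2 cells. Read-out via RT-PCR and capillary electrophoresis of labelled fragments, fitted upward relative to DMSO.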

The target of assay [17] is human Retinoic Acid Receptor gamma (RARg), RARG (gene 5916) (UniProt P13631). Briefly: ATG_RARg_TRANS: Attagene TRANS-FACTORIAL HepG2 Assay for human Retinoic Acid Receptor gamma (RARg) (AID 2283009; active = hit-call score of the fitted dose curve at least 0.9, where 1 is the maximum). The essentials: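 Transactivation of exogenous RARg-Gal4 fusion measured as reporter transcript induction after 24 h in transfected HepG2 cells. RNA reverse-transcribed, amplified, fluorescently labeled and resolved by capillary electrophoresis; increase relative to DMSO.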
Chain of human Retinoic Acid Receptor gamma (RARg), RARG (gene 5916) (P13631 whole entry, looked up, the tested form may be a part): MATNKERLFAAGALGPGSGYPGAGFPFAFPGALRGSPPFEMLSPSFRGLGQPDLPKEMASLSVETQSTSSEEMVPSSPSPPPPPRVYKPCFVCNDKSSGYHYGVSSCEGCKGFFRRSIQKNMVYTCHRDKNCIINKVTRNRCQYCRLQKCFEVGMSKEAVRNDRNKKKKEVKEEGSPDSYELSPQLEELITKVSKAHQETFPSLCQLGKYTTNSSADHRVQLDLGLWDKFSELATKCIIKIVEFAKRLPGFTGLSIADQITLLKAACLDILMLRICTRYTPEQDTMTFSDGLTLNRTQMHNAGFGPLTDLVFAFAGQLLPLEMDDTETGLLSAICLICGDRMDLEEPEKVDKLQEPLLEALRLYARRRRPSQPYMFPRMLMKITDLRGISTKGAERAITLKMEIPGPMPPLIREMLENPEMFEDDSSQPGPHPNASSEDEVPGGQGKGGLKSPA

Assay [18] can be described thus: ATG_NRF2_ARE_CIS: Attagene CIS-FACTORIAL HepG2 Assay for human Nuclear Factor Erythroid 2 Related Factor 2 (NFR2) response to Antioxidant Response Elements (ARE) (AID 2282992). As to conditions: HepG2 Attagene ARE/NRF2 reporter, transcription factor activity; actives raise or lower the signal. In short, it runs like this: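 Endogenous transcription factor activity read out as reporter transcript levels (RT-PCR plus capillary electrophoresis, fluorescence) in transiently transfected HepG2 cells. Measured at 24 h after dosing; gain or loss of signal fitted versus DMSO.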

Assay [19] has as its target human RAR-related Orphan Receptor beta (RORb), RORB (gene 6096) (UniProt Q92753). Put plainly: ATG_RORb_TRANS: Attagene TRANS-FACTORIAL HepG2 Assay for human RAR-related Orphan Receptor beta (RORb) (AID 2283010; active = hit-call score of the fitted dose curve at least 0.9, where 1 is the maximum). In short, it runs like this:
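Read-out is reporter mRNA induction, quantified by RT-PCR with fluorescent capillary electrophoresis, 24 h post-dose in transiently transfected HepG2 expressing exogenous NR-Gal4 chimera. Activity fitted upward versus DMSO.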

The values below come from PubChem BioAssay (EPA / NIEHS).

Results filed as inconclusive are left out. The source made the active and inactive calls. The calls were made as follows, unless noted: active = hit-call score of the fitted dose curve at least 0.9, where 1 is the maximum; inactive = score below 0.9.

Chain of Nuclear receptor subfamily 1 group I member 2 (Homo sapiens) (O75469 whole entry, looked up, the tested form may be a part): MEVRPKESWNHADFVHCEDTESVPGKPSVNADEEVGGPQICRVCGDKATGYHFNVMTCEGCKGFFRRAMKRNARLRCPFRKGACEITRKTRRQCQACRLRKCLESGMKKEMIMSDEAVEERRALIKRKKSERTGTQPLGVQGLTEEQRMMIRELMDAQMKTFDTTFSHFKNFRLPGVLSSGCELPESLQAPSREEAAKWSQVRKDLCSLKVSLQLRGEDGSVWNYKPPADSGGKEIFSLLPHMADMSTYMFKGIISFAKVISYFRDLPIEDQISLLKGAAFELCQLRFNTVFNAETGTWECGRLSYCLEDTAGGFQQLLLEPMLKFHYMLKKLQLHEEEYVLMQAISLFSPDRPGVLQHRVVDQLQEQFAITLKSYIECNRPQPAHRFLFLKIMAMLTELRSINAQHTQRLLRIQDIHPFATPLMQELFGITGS
Chain of human RAR-related Orphan Receptor beta (RORb), RORB (gene 6096) (Q92753 whole entry, looked up, the tested form may be a part): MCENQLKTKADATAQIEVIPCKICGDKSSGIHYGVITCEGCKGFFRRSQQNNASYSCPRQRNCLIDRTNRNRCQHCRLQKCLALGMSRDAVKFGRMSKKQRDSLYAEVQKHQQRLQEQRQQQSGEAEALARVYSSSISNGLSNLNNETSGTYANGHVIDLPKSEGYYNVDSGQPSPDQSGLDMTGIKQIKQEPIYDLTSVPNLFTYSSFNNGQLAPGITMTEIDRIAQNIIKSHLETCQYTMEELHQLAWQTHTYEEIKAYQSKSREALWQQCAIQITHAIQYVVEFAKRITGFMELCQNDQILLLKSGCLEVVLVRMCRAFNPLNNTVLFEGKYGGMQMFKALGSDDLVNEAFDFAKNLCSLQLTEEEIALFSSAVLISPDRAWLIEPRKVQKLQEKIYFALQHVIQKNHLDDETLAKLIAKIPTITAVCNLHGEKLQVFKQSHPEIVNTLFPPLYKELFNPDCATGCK
Chain of Myc proto-oncogene protein (Homo sapiens) (P01106 whole entry, looked up, the tested form may be a part): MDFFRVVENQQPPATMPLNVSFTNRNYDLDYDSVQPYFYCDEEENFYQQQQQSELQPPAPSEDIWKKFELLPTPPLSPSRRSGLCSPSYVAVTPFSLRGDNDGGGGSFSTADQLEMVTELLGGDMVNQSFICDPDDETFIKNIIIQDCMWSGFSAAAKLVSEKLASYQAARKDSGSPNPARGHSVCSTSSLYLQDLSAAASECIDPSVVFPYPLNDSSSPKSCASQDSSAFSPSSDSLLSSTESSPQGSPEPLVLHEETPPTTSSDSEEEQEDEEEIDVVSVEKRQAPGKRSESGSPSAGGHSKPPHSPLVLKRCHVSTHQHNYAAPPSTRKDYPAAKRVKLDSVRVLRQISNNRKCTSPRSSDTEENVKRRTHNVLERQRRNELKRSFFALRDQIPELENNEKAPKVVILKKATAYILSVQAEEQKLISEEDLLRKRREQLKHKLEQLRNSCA
Chain of human Peroxisome Proliferator-activated Receptor alpha (PPARa), PPARA (gene 5465) (Q07869 whole entry, looked up): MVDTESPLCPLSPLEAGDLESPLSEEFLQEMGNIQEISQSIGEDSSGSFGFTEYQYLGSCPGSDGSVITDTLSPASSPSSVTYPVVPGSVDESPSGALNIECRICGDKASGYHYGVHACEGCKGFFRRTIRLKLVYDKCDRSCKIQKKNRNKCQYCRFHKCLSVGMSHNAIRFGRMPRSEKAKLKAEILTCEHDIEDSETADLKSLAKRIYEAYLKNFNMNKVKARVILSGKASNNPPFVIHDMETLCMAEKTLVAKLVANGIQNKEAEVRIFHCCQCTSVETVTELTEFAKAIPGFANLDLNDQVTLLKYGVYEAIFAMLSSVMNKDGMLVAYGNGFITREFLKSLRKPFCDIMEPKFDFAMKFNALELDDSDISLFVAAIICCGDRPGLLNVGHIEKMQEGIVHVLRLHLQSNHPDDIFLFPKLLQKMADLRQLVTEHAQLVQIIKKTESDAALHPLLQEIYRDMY
Chain of human Peroxisome Proliferator-activated Receptor delta (PPARd), PPARD (gene 5467) (Q03181 whole entry, looked up, the tested form may be a part): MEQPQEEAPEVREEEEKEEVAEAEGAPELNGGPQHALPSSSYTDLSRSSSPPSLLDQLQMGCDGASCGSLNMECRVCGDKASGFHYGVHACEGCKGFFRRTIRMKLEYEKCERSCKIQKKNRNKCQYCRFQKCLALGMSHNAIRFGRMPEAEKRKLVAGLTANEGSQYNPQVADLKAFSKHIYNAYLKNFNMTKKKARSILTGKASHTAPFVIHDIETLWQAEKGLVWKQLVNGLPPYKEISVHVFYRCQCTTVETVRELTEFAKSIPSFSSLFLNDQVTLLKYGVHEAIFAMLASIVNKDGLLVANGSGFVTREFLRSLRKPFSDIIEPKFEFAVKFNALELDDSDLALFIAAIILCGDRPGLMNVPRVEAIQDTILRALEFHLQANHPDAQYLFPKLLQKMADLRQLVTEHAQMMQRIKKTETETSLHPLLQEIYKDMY

Consider `CC(C=O)Cc1ccc2c(c1)OCO2` (configuration not stated), for which the call in assay [1], in assay [2], in assay [3], in assay [4], in assay [5] and in assay [6] was inactive. Also, the outcome in assay [7], in [8], in assay [9], in assay [10], in assay [11] and in [12] was inactive. The result in assay [13], in assay [14], in assay [15] and in [17] was inactive. Moreover, the concentration at half-maximal activity (AC50) (usually the concentration at which the activity in the assay is half-maximal) in assay [16] was 21.5 µM (active).

As for `C=CC(=O)NC(C)(C)CC(C)=O`, the call in assay [1], in assay [2], in assay [18], in [4], in assay [5] and in [10] was inactive. For the same compound, the compound was classed as inactive in [16] and in assay [19].

For the compound `O=C(N[C@H]1CN2CCC1CC2)c1ccc2c(c1)OCCO2`, the result in assay [1], in [2], in assay [18], in assay [4], in assay [6] and in assay [7] was inactive. For the same compound, the result in assay [8], in assay [9], in assay [11], in assay [12], in assay [14] and in assay [15] was inactive. The compound was classed as inactive in assay [16] and in assay [17].

Consider `CCOC(=O)Cc1ccccc1`, for which the outcome in [1], in assay [2], in assay [18], in assay [4], in assay [10] and in assay [15] was inactive. Further, the compound was called inactive in assay [19].

With `C=CC(Cl)CCl` (configuration not stated), the result in [1], in [2], in [4], in [7], in assay [8] and in [9] was inactive. The compound was classed as inactive in assay [10], in assay [12], in assay [13], in assay [14], in assay [15] and in [17]. For the same compound, the outcome in [19] was inactive. The concentration at half-maximal activity (AC50) is 20.2 µM (active) in assay [18], 0.0174 µM (active) in assay [6] and 27.2 µM (active) in [16].
